From PubChem
D1 antagonist = blocks dopamine activation of the human D1 receptor | P21728 | HEK293 TREx D1 cells, calcium flux, dopamine EC80; active compounds read low | activity change, negative = inhibition, % at 10 µM | 360,000 tested, 3.2% active; in the data active = activity change below about -30%; also: % is scaled to controls: 0 for no effect and ±100 for the full control effect
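Tetracycline-induced HEK293 Trex D1 cells, force-coupled to calcium, dye-loaded; compounds added and read 180 s, then EC80 dopamine added and calcium flux tracked kinetically another 180 s.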
GALK inhibitor = galactokinase (human) inhibition. P51570. Purified GALK, Kinase-Glo residual ATP luminescence. Potency, µM (series often up to 57.5 µM), for the others: top-dose activity change, negative = inhibition, hits mostly inhibitors. 270,000 tested, 0.007% active; also: potency is read from the fitted curve at half-maximal effect; % is scaled to controls: 0 for no effect and ±100 for the full control effect
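Human GALK (5 nM) with 35 uM ATP and 100 uM galactose in 20 mM HEPES pH 8.0, 5 mM MgCl2, 60 mM NaCl, 1 mM DTT, 0.01% BSA. After 1 h at room temperature, leftover ATP was read by Kinase-Glo Plus luminescence.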
D1 agonist = agonists of human D1 dopamine receptor. P21728. HEK293 T-REx D1 cells, calcium flux, agonist mode. activation, % at 2 µM. 360,000 tested, 1% active; in the data active = activation above about 30%; also: 0% is about no effect
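Inducible HEK293 T-REx D1 cells, force-coupled to calcium signalling, were plated at 4000 cells/well with tetracycline and held overnight at 30 C. After no-wash calcium dye loading, compound-evoked calcium rise over 180 s flagged agonists.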
Eya2 inh = blocks the phosphatase activity of human Eya2. recombinant Eya2, OMFP fluorescence dephosphorylation (OMFP is methylfluorescein phosphate). Potency, µM (titrated, usually from 76.9 µM), inactives show at the top dose activity, negative = inhibition, most hits filed as inhibitors. 330,000 tested, 0.006% active. AID 488837; also: potency is read from the fitted curve at half-maximal effect; % is scaled to controls: 0 for no effect and ±100 for the full control effect
Target sequence (O00167 whole entry, looked up): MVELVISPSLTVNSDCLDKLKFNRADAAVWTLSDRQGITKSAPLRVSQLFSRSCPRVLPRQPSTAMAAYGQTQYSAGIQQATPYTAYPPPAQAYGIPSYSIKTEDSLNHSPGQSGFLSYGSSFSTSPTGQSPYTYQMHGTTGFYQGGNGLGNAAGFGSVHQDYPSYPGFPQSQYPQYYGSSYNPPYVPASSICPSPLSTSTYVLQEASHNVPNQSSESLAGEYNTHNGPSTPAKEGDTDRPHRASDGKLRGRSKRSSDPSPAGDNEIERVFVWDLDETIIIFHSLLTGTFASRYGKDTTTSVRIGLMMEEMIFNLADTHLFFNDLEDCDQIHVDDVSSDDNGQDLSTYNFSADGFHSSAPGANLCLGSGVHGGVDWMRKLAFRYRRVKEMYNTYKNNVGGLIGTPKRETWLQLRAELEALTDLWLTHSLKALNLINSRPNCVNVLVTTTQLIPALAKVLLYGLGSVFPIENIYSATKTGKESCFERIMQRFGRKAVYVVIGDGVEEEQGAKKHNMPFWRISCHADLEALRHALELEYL
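Eya2 protein (added as 0.2 uM solution) was preincubated with compound for 10 min at ambient temperature in 50 mM HEPES pH 7.5, 50 mM NaCl, 5 uM MgCl2, 0.05% BSA, 1 mM DTT. OMFP (added at 50 uM) then reacted 10 min; fluorescence read at 485/525 nm.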
USP2a inh = blocks human ubiquitin-specific protease USP2a | O75604 | USP2 core, Ub-CHOP2 coupled fluorogenic reporter, 485/531 | Potency, µM (doses to about 38.3 µM), inactives show top-dose activity change, negative = inhibition, hits mostly inhibitors | 330,000 tested, 0.01% active | AID 463254;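 also: potency is read from the fitted curve at half-maximal effect; plate controls were DMSO wells for no effect and full inhibition by NEM control for full effect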
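Deubiquitinase activity read as fluorescence (485/531 nm) after Ub-CHOP2 cleavage activates the enterokinase reporter on its substrate; USP2 core 10nM, Ub-CHOP2 and substrate 25nM each, 30min compound preincubation then 60min RT; data normalized to NEM, curves fitted.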
D1 potentiator = potentiators of human D1 dopamine receptor. P21728. HEK293 TREx D1 cells, calcium flux, dopamine EC20 potentiation. potentiation, % at 10 µM. 360,000 tested, 0.036% active. AID 504651; in the data active = potentiation above about 30%; also: 0% is about no effect
* = called active by the depositor; x = not tested or not shown. A selection: hits, their analogues and other compounds. The true share with any hit is near 3.9%. Unless noted, calls follow the shape of the dose curve; as a rule, active = well fitted inhibition curve with a large enough effect; inconclusive = small, poorly fitted or top-dose-only effect, or effect the other way; inactive = flat fitted curve, though single readings scatter.

SMILES	D1 antagonist	GALK inhibitor	D1 agonist	Eya2 inh	USP2a inh	D1 potentiator
Cc1nc2scc(C)n2c(=O)c1S(=O)(=O)Nc1cccc(C(F)(F)F)c1	-24	x	22	x	x	-2
COCCCNC(=O)c1cn(CC(C)C)c(=O)c2c1c1ccccc1n2C	-8	1%	-3	32%	1%	-1
COc1cccc(Nc2ccc(-n3ccnc3)nn2)c1	-66*	1%	0	14%	0%	-8
CC1CCN(CCn2c(=S)[nH]c3ccccc3c2=O)CC1	-1	6%	0	-16%	0%	-5
O=C(COC(=O)c1cc(Br)ccc1Cl)NC1CC1	-1	0%	0	3%	3%	-5
CC(C)C[C@H](NC(=O)Nc1cccc(Cl)c1)C(=O)O	-7	-1%	3	9%	-1%	-3
CN(CC(=O)Nc1ccccc1Br)c1ncnc2sccc12	-35*	-3%	13	6%	-1%	-11
CC(=O)Oc1ccccc1-n1c(C)nc(=O)c(-c2ccccc2)c1C	-39*	-1%	1	2%	-1%	-6
O=C(NC1CCCCC1)C(c1ccc(Cl)cc1)N1CCC2(CC1)OCCO2 (configuration not stated)	-6	3%	1	17%	-1%	-4
CCOCCCNC(=O)CCc1nnc2ccc(N3CCCCC3)nn12	-31*	0%	1	-13%	2%	5
Cc1noc(/C=C/N(C)C)c1S(=O)(=O)N1CCN(c2ccccc2)CC1	-37*	2%	1	-5%	-3%	-5
CN(C)c1ccc(-c2cc[nH]c(=O)c2N)cc1	12	x	0	x	x	5
CCCCNC(=S)N=Nc1c(O)[nH]c2ccccc12	-31*	-2%	0	1%	6%	-11
Cc1cc(C)c(NC(=O)C2=COCCO2)c(C)c1	-33*	x	0	-14%	4%	-7
Cc1cccc(C(=O)NC2=NC(c3ccc(Cl)cc3)CC(=O)N2)c1 (configuration not stated)	2	x	4	x	x	3
CCc1c(C)nc(SCC(=O)NNC(=O)Cc2ccc(OC)cc2)[nH]c1=O	-11	x	3	17%	7%	-10
Cc1ccc(C(=O)Nc2ccc(C)c(S(=O)(=O)N3CCOCC3)c2)c(C)c1	-42*	-5%	6	-8%	0%	-12
O=C(Cc1c[nH]c2ccccc12)Nc1cccc(S(=O)(=O)N2CCCCC2)c1	-30*	2%	0	9%	4%	-8
Cc1ccc(NC(=O)C(Cc2c[nH]c3ccccc23)NC(=O)OC(C)(C)C)c(C)c1 (configuration not stated)	-35*	x	2	x	x	-5
Cc1ccc(S(=O)(=O)c2nnn3c2nc(NC2CCCCCC2)c2sccc23)cc1C	-13	x	2	x	x	-1
CCC(=O)N1c2ccc(S(=O)(=O)CCC(=O)N3CCN(c4ccc(F)cc4)CC3)cc2CC1C (configuration not stated)	-4	x	7	x	x	6
Cc1ccc(C(=O)NCCc2ccccc2)cc1	-15	5%	-5	-9%	1%	2
CC1CCCN(CCCNC(=O)c2ccc3c(c2)N(Cc2ccc(Cl)cc2)C(=O)c2ccccc2S3(=O)=O)C1 (configuration not stated)	-35*	x	60*	x	x	-1
Cc1ccc(CN(Cc2ccco2)C(=O)c2oc3ccc(C)cc3c2C)cc1	12	x	37*	x	x	-2
Cc1cc(N2CCN(S(=O)(=O)c3ccccc3)CC2)c2ccccc2n1	-35*	1%	11	12%	-3%	-3
SMILES	D1 antagonist	GALK inhibitor	D1 agonist	Eya2 inh	USP2a inh	D1 potentiator
CCCOC(=O)c1c(NC(=O)c2nc3ncccn3n2)sc(C(=O)OCC)c1C	-4	x	0	x	x	-7
CCCCn1c(=O)n(CC2CCC(C(=O)NCCCOC)CC2)c(=O)c2sccc21 (configuration not stated)	-10	x	2	x	x	-6
O=C(CC1Oc2ccccc2NC1=O)NC1CCCC1 (configuration not stated)	-40*	3%	0	-5%	1%	-4
Cc1nc(-n2nc(C)c(CCC(C)C)c2C)sc1C(=O)Nc1cccc(Cl)c1C	-2	x	-1	x	x	0
COc1cc(OC)cc(-c2nc3nc(C)c(CCC(=O)NCCC(C)C)c(C)n3n2)c1	9	x	0	x	x	1
CCCCN1C(=O)/C(=C2/Sc3ccccc3N2C)S/C1=N\c1ncn[nH]1	-54*	1%	3	4%	26%	-4
CCOC(=O)c1cc2c(=O)n3ccccc3nc2n(C(C)C)c1=NC(=O)c1cc2ccccc2o1	-4	x	2	x	x	0
O=C(O)C[C@@H]1C(=O)O[C@@H]2C(COC(=O)c3cc(O)c(O)c(O)c3)O[C@@H](OC(=O)c3cc(O)c(O)c(O)c3)[C@@H](OC(=O)c3cc(O)c(O)c4c3[C@H]1[C@H](O)C(=O)O4)[C@H]2OC(=O)c1cc(O)c(O)c(O)c1 (some centres not stated)	2	14µM*	2	1%	0.89µM*	4
COc1cc(SC)ccc1C(=O)N1CCC(Cc2ccccc2)CC1	x	x	x	-8%	x	x
Cc1cccc(N2CCN(C(=O)CCc3nnc4n(CC(C)C)c(=O)c5ccccc5n34)CC2)c1C	-4	x	3	x	x	-4
COn1c2c(c3c4no[n+]([O-])c4ccc31)CCCC2	-30	3%	1	-2%	2%	-3
CCOc1ccc(NC(=O)c2cc(C)nc3c2c(C)nn3-c2ccc(C)cc2)cc1	-1	x	2	x	x	-3
CCc1ccc(N2C(=O)CN(Cc3ccc(OC)c(OC)c3)C2=S)cc1	-83*	-2%	2	-4%	1%	0
COc1cc(C2C3CN(C)CC=C3C(C#N)=C(N)C2(C#N)C#N)ccc1OC(C)C (configuration not stated)	-50*	9%	4	11%	15%	-16
COc1ccc(CCNC(=O)C2CCN(Cc3nc(-c4ccccc4C)oc3C)CC2)cc1OC	-40*	2%	37*	-16%	2%	-6
CCOC(=O)c1ccccc1NC(=O)c1cc2ccc3cccnc3c2[nH]1	-5	x	5	x	x	-1
COc1ccc(/C=N\NC(=O)CC(=O)Nc2cccc(Cl)c2)cc1OC	-51*	3%	-1	6%	0%	0
Cc1cc2c(cc1S(=O)(=O)NCc1ccc(F)cc1)n(C)c(=O)c(=O)n2C	1	x	-1	x	x	-1
Cc1nn(C)c(C)c1NC(=O)/C(C#N)=C\N(C)C	-54*	6%	2	6%	-1%	-2
COc1cc(CNC(C)C)c(Br)cc1OC1CCCC1	-49*	0%	8	-6%	1%	-10
Cc1cc(Nc2ccccc2)nc(NCc2ccccc2)n1	-27	-2%	20	-14%	-7%	-10
COc1cc(/C=C/c2nc(C#N)c(N3CCCCC3)o2)cc(OC)c1OC	-9	x	-1	x	x	-2
COc1ccc(NS(=O)(=O)c2ccc3c(c2)CC(C)N3C(=O)C2CCC2)cc1OC (configuration not stated)	-28	x	16	x	x	-5
